High-throughput results: PubChem BioAssay, National Center for Advancing Translational Sciences (NCATS)
CHX counter – Cycloheximide Counterscreen for Small Molecule Inhibitors of Shiga Toxin; cell reporter, cycloheximide protein synthesis inhibition counterscreen; max response, %; actives 12% (n = 300,000); in the data active means max response mostly above about 13%, no sharp cut-off; inactive means mostly below about 14%; further: read at 38.3 µM for the half of the compounds with a filed dose
HCV inhibitor – qHTS Assay for Inhibitors of Hepatitis C Virus (HCV); Huh7.5.1 HCVcc-Cre infection, luciferase reporter, 44 h; actives 3.4% (n = 340,000); Potency, µM (doses to about 41.8 µM), usual class: inhibitors
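Seed cells (1,000/well) for 4 h; treat with compound and infect with HCVcc-Cre, moi about 0.5. Incubate 44 h, then detect luciferase activity.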
Pf growth 48h – Primary qHTS for delayed death inhibitors of the malarial parasite plastid, 48 hour incubation. P. falciparum luciferase growth in erythrocytes, 48 h. actives 5.9% (n = 310,000). AID 504832, 2011. Potency, µM (top dose mostly 28.7 µM), usual class: inhibitors
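Erythrocytes infected with P. falciparum carrying an integrated firefly luciferase reporter (2% hematocrit, 0.1% parasitemia final) were exposed to compounds in RPMI 1640 with 0.5% Albumax at 37 C, 5% CO2. Growth inhibition was scored as reduced luminescence.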
AMA1 RON2 block – qHTS for Inhibitors of AMA1-RON; Towards Development of Antimalarial Drug Lead: Primary Screen; AlphaScreen AMA1-biotinylated RON2 peptide binding; Potency, µM (series often up to 58.2 µM), actives largely listed as inhibitors; actives 0.2% (n = 360,000); AID 720542, 2013; further: nearly all actives have a fitted effect of over 45% in size
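AMA1 (3D7) with his tag at 25 nM final met compounds first, then biotinylated RON2 peptide at 25 nM; detection used donor plus acceptor beads, 10 µg/mL apiece, read by AlphaScreen after 30 min at room temperature.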
Pf growth 96h – Primary qHTS for delayed death inhibitors of the malarial parasite plastid, 96 hour incubation. AID 504834, 2011. Potency, µM (titrated, usually from 28.7 µM), usual class: inhibitors. P. falciparum luciferase reporter growth, 96 h. actives 6.9% (n = 320,000)
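96 h incubation, 37 C, 5% CO2, of luciferase-reporter P. falciparum-infected RBCs (2% hematocrit, 0.05% parasitemia final) with test compounds; endpoint luminescence.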
Shiga toxin inh – A qHTS for Small Molecule Inhibitors of Shiga Toxin; Vero cells, Shiga toxin protein synthesis inhibition reporter; actives 9.2% (n = 290,000); inhibition, % at 38.7 µM; in the data active means inhibition mostly above about 28%, no sharp cut-off; inactive means mostly below about 43%
A number is an active result; . = inactive; ? = inconclusive; / = not tested or not shown; [ ] = remark or other dose. An excerpt weighted towards active compounds, which were near 21% of everything screened. Unless noted, the call rests on the fitted dose curve; in most records, active means well fitted curve in the direction sought with a large enough effect; inconclusive means small, poorly fitted or top-dose-only effect, or another doubt; inactive means no such curve, though single readings can be large; an effect the other way counts as inactive or inconclusive.

SMILES | CHX counter | HCV inhibitor | Pf growth 48h | AMA1 RON2 block | Pf growth 96h | Shiga toxin inh
Cc1ccc(C(=O)NCC(=O)OCc2nc3ccsc3c(=O)[nH]2)cc1C | / | / | / | . | / | /
Cc1ccc(C)c(C(=O)Nc2nc3ccccc3[nH]2)c1 | . | . | . | . | . | 61.2
CC(=O)N1CCCc2cc(S(=O)(=O)N3CCCC(C(=O)Nc4cccc(C)c4)C3)ccc21 (stereo unspecified) | . | ? | . | . | . | .
CCC[C@H]1CN(c2ccc(OC)cc2)C(=O)[C@@H]1CC(=O)NC | / | / | / | . | / | /
Cc1ccc(C)c(N(CC(=O)NCc2ccco2)C(=O)CCC(=O)Nc2nccs2)c1 | . | . | . | . | ? | .
CCOC(=O)C1CCN(C(=O)CCN2C(=O)C3C4C=CC(C4)C3C2=O)CC1 (stereo unspecified) | . | . | . | . | 5.2µM | .
CC(Cc1cccs1)NC(=O)Nc1ccc(Cl)cc1 (stereo unspecified) | 29 | . | . | . | / | 88
COc1ccc(NS(=O)(=O)c2ccc(NC(=O)C3CC3)cc2)cc1 | . | 10µM | . | . | ? | .
COc1cccc(CN(C)C(=O)c2cccc(NC(=O)CC3SC(N4CCCCC4)=NC3=O)c2)c1OC (stereo unspecified) | / | . | 10µM | . | 9.3µM | /
Cc1ccc(C)c(NC(=S)NCCN(C2CCCCC2)C2CCCC2)c1 | . | ? | 10µM | . | ? | .
O=C(OCC(=O)N1CCC(Cc2ccccc2)CC1)c1cncc(Br)c1 | / | . | / | . | / | /
CN(C)S(=O)(=O)c1ccc(N2CCCC2)c(C(=O)Nc2ccccc2OC(F)F)c1 | . | . | ? | . | . | .
CC(C)(C)OC(=O)C[C@@H]1C/C=C\C[C@H](CC(=O)N(CCO)Cc2ccccc2)C(=O)NCCOC1=O | / | . | / | . | / | /
CC1=NN(c2ccccc2)C(=O)C1N=Nc1ccccc1 (stereo unspecified) | 21 | . | . | ? | ? | 109
COc1ccc(Br)cc1CN1CCCC(C(=O)N2CCCCCC2)C1 (stereo unspecified) | . | 3.2µM | ? | . | ? | .
CCOC(=O)c1sc(NC(=O)c2ccccc2OC)nc1C | 23.9 | . | . | . | . | 69.0
Cc1cccc(NC(=O)N2CCCc3ccccc32)c1C | 36 | . | . | . | . | .
N#Cc1ccc(-c2ccc(OCC3CNC(=O)O3)cc2)cc1 (stereo unspecified) | 47 | ? | . | . | . | 65
COc1ccc(CCN2Cc3c(N)cccc3C2=O)cc1OC | . | . | / | . | . | .
CC1(c2nnc(-c3cccc(Cl)c3)o2)CC(c2ccc(F)cc2)=NO1 (stereo unspecified) | / | . | / | . | / | /
CCN(CC)C(=O)N1CCN(c2c([N+](=O)[O-])c(=O)oc3ccccc23)CC1 | / | . | . | . | . | /
CCN1CCN(C(=O)c2cc3c(=O)n4ccccc4nc3s2)CC1 | . | . | . | . | ? | .
COc1ccc(-c2cn(CCO)c(-c3ccncc3)n2)cc1 | / | . | . | . | . | /
COc1cccc2sc(Nc3nnc(-c4ccccc4Cl)o3)nc12 | . | ? | 9.28µM | . | 1.31µM | .
O=C(CSc1c2c(nc3cc(Cl)ccc13)CCCC2)NCc1ccco1 | . | 11µM | . | . | . | .
SMILES | CHX counter | HCV inhibitor | Pf growth 48h | AMA1 RON2 block | Pf growth 96h | Shiga toxin inh
Cc1csc(N/N=C/c2ccc([N+](=O)[O-])cc2)n1 | 31.8 | . | . | . | ? | 67.4
COc1ccc(-c2nnnn2C(C)C)cc1 | . | . | . | . | . | .
COCC(C)NC(=O)CCSc1nc(-c2ccc(OC)cc2)cc(C(F)(F)F)n1 (stereo unspecified) | . | ? | 5.22µM | . | 9.28µM | .
CCN(CC)S(=O)(=O)c1ccc(Cl)c(NC(=O)COC(=O)c2cccn2C)c1 | . | 5.6µM | . | . | ? | .
Cc1ccccc1CN1CCN(S(C)(=O)=O)CC1 | . | . | . | . | . | .
COC(CNS(=O)(=O)c1ccc(S(=O)(=O)NC2CC2)cc1)OC | . | . | . | . | . | .
Cc1cc(NC(=O)CN2C(=O)/C(=C/c3ccc(C(C)C)cc3)SC2=S)no1 | / | / | / | . | / | /
CCOCCCn1c(=NC(=O)c2cccs2)c(C#N)cc2c(=O)n3cccc(C)c3nc21 | . | ? | 1.85µM | . | . | .
Cc1[nH]n(-c2ccccc2)c(=O)c1C=Nc1cccc2cccnc12 | . | 3.55µM | ? | . | . | .
Cc1ccc(-c2nnc(-c3cccc(Br)c3)o2)cc1 | 26 | . | . | . | . | 42
O=C(NCc1cccnc1)c1cc(C2CCCCN2C(=O)c2ccc(Cl)cc2)on1 (stereo unspecified) | / | / | / | . | / | /
COCC(=O)N(Cc1cc2ccc(C)cc2[nH]c1=O)c1cccc(C)c1 | . | . | ? | . | ? | .
Cc1ccc(-c2nnc(Nc3ccccc3)o2)cc1 | 24 | . | . | . | ? | .
c1ccc(Cn2nnc3c(N4CCC5(CC4)OCCO5)ncnc32)cc1 | . | ? | . | ? | 12µM | .
CN1CCN(C(=O)C[C@H]2C[C@H]3c4cc(NC(=O)NC5CCCCC5)ccc4O[C@H]3[C@@H](CO)O2)CC1 | / | / | / | . | / | /
CCc1ccc(-c2cc(C(=O)N/N=C/c3c[nH]c4ccccc34)[nH]n2)cc1 | 35.2 | ? | . | . | . | 105.7
COc1ccc(C(=O)N2CCN(c3ccc(NC(=O)Cc4ccccc4)cc3)CC2)cc1 | . | . | . | . | . | .
COc1ccc(/C=C(/NC(=O)c2ccccc2)C(=O)N2CCOCC2)cc1OC | . | . | . | . | . | .
CC(=O)N1CCCc2cc(S(=O)(=O)N(C)Cc3ccccc3)ccc21 | . | 35.5µM | . | . | ? | .
CCN1C/C(=C/c2ccc(OC)c(O)c2)C(=O)/C(=C/c2ccc(OC)c(O)c2)C1 | . | ? | 2.6µM | . | 1.7µM | .
Cc1cccnc1NC(=O)NC(=O)c1ccc(C(C)(C)C)s1 | 37.7 | . | ? | . | . | 63.2
CCn1c(SCC(=O)c2cc(C)n(CC3CCCO3)c2C)nc2ccccc21 (stereo unspecified) | 37 | . | ? | . | . | .
COc1ccc(-c2cc(C(F)(F)F)nc(SCC(=O)NCc3cccs3)n2)cc1 | . | . | 11.7µM | . | ? | .
Cc1nc(SCc2cccnc2)[nH]c(=O)c1C | . | . | . | . | . | .
O=C(N/N=C/c1ccc2c(c1)OCO2)C(=O)Nc1ccccc1 | . | . | . | . | . | .
SMILES | CHX counter | HCV inhibitor | Pf growth 48h | AMA1 RON2 block | Pf growth 96h | Shiga toxin inh
Cc1ccc(-c2cc(C(=O)N/N=C/c3c(C)nn(C)c3C)c3ccccc3n2)c(C)c1 | . | . | / | . | . | .
O=C1N(c2ccccc2C(F)(F)F)O[C@@]1(c1ccccc1)C1CCCCC1 | / | . | 1.5µM | . | ? | /
Cn1c(CNC(=O)c2ccco2)nnc1SCC(=O)Nc1ccccc1Cl | / | . | . | . | ? | /
COc1cccc(-c2sc3ccc(OC)cc3c2-c2ccc(OCCN(C)C)cc2)c1 | / | ? | / | 14.1µM | / | /
CCOC(=O)C1=C(COC(=O)Cc2ccc(Cl)cc2)NC(=O)NC1C (stereo unspecified) | / | . | . | . | . | /
O=C(C[n+]1cccc(CNC(=O)c2ccc(OC(F)F)cc2)c1)c1ccccc1 | . | . | . | . | ? | .
